Measurements from PubChem BioAssay AID488847 (NMMLSC, 2010).
Where “and” joins values, the source holds several entries; their conditions need not be identical. Identical values can stand only once. The whole screen tested about 330,000 compounds, of which about 1,900 (0.58%) were called active. The sample holds actives, similar compounds and a random draw of the others, so the mix is not that of the screen.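 Rule for the calls: active = inhibition of aptamer binding above 40%, roughly 3 SD of noise, on plates passing a quality check; inactive = the rest.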 The source holds several records for some structures; these can differ, active in one and inactive in another.

What follows are compounds tested against Beta-adrenergic receptor kinase 1 (Homo sapiens) (UniProt P25098) (assay: compounds blocking aptamer binding on GRK2 – biochemical, human GRK2, bead flow cytometry, HTS, primary screen (AID 488847;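 note: median bead fluorescence of bound FAM aptamer so fluorescent compounds give negative values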)). Conditions: FAM-aptamer displacement from GRK2, at 10 µM, stronger effect = higher value.
Chain of Beta-adrenergic receptor kinase 1 (Homo sapiens) (P25098 whole entry, looked up): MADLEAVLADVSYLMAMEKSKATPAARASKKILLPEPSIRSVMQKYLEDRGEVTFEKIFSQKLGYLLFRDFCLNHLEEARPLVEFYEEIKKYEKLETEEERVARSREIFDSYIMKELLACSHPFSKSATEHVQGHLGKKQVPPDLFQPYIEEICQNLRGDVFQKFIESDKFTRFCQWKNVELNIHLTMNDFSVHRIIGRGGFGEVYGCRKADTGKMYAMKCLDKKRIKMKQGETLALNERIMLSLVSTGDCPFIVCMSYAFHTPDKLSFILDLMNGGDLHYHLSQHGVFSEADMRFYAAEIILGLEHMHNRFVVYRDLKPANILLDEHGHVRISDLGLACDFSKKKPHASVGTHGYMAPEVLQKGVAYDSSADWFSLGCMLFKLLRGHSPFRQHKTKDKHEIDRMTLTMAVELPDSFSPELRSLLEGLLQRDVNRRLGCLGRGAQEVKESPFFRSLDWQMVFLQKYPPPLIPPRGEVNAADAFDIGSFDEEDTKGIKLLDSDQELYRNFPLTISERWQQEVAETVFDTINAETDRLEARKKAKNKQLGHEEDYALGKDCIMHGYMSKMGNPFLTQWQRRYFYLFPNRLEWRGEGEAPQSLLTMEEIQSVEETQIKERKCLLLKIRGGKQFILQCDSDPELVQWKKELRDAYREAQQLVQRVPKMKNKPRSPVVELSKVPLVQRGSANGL

Inhibition of aptamer binding, 43% (active) and 0% (inactive):
CCc1nn(CCCN2CCN(c3cccc(Cl)c3)CC2)c(=O)n1CCOc1ccccc1

Inhibition of aptamer binding, inactive:
C=CCNC(=O)CC12CC3CC(C1)CC(CC(=O)NCC=C)(C3)C2 1%
C=CCOc1ccc(/C=C/C(=O)OC(C)C(=O)Nc2ccc(NC(C)=O)cc2)cc1 (stereo not given) 1%
CCOC(=O)c1ccc(N/C(=N/S(=O)(=O)c2ccccc2)c2ccccc2)cc1 0%
CCOC(=O)CN(C(=O)CN1CCOCC1)c1ccc(Br)cc1 0%
COc1ccc(Nc2ncnc3sc(C)cc23)cc1 0%
COc1cc(NS(=O)(=O)c2ccc3ccccc3c2)c2ncccc2c1 0%
O=C(N/N=C/C=C/c1ccco1)c1cccs1 7%
C=CC[C@@H](CC(=O)N[C@@H](CO)Cc1ccccc1)C(=O)N[C@H](COC(=O)[C@H](CC=C)CC(=O)OC(C)(C)C)Cc1ccccc1 3%
O=C1CCCCC1Sc1ccc(Cl)cc1[N+](=O)[O-] (stereo not given) 1%
COc1ccccc1NC(=O)COc1ccc(C(=O)OCC(=O)N(C(C)C)C(C)C)cc1OC 0%
CC1=NCCN1S(=O)(=O)c1ccc(Br)c(C)c1 8%
O=C1c2ccccc2C2=Nc3ccccc3SC(c3ccccc3F)C12 (stereo not given) 0%
CC(C)(C)Nc1nc(-c2ccccn2)nc2ccccc12 0%
CCn1cnc2scc(-c3ccc(C)c(C)c3)c2c1=O 0%
COC(=O)N/N=C/c1ccc(-c2ccc(Cl)c(Cl)c2)o1 0%
Cc1ccc(-c2cc(C(=O)NC3CCN(Cc4ccccc4)CC3)c3ccccc3n2)cc1 0%
S=C(Nc1cccnc1)Nc1ccccn1 1%
COc1cccc2c1OCC(C(=O)NCc1ccc(Cl)cc1Cl)=C2 0%
COc1ccc(NC(=O)Cn2ncn3c(cc4ccccc43)c2=O)c(OC)c1OC 1%
CC1(c2cccc([N+](=O)[O-])c2)CC(C)(C)N(C(=O)c2ccccc2)c2ccccc21 (stereo not given) 0%
Cc1cccc(N2C(=O)c3ccc(C(=O)Nc4cccc(C(=O)O)c4)cc3C2=O)c1 0%
Cc1ccc(C(=O)COC(=O)CCCC(=O)NC2CCCCC2)cc1[N+](=O)[O-] 0%
CCCNc1c(N)c(=O)c1=O 6%
CCC(=O)Nc1ccccc1C(=O)N1CCN(Cc2ccccc2)CC1 2%
CC(NCc1cccs1)C(=O)Nc1cc(Cl)cc(Cl)c1 (stereo not given) 0%
CCOC(=O)c1ccc(S(=O)(=O)N(CCO)Cc2cc3cc(OC)c(OC)cc3[nH]c2=O)cc1 0%
Cc1ccc(S(=O)(=O)CCC(=O)OCC(=O)NCCc2ccc(S(N)(=O)=O)cc2)cc1 0%
COc1ccc(OC)c(CNC(=O)Cn2nc(C)c3c(C)n(-c4ccc(C)cc4)nc3c2=O)c1 0%
COc1ccc(NC(=O)CCS(=O)(=O)c2cc3c(cc2Cl)NC(=O)CO3)cc1OC 0%
Cc1cc2cc(CNC(=O)c3ccc(S(=O)(=O)N4CCOCC4)cc3)ccc2[nH]1 3%
COc1ccc(C2C(C#N)=C(N)Oc3cc(N)ccc32)cc1OC (stereo not given) 0%
O=C(CN1CCN(S(=O)(=O)c2ccc(Cl)s2)CC1)NCc1ccc(Cl)cc1 2%
O=C(NC1CCCC1)C(c1ccc(N2CCOCC2)cc1)N(C(=O)c1ccco1)c1ccccc1F (stereo not given) 1%
CN(C)S(=O)(=O)c1cccc(C(=O)OCC(=O)N2CCCC2=O)c1 0%
CC1CCCCC1NC(=O)c1cc(=O)[nH]c2ccccc12 (stereo not given) 0%
COc1ccc(Cn2c(=S)[nH]c3cc(C(=O)N4CCCCC4)ccc3c2=O)cc1 2%
COc1cc(OC)c(C2=NOC(C(=O)Nc3c(C)n(C)n(-c4ccccc4)c3=O)C2)cc1Cl (stereo not given) 1%
COc1ccc(C(=O)NCCSc2ccccc2C)cc1 0%
Cc1ccc(S(=O)(=O)N2CCCC(C(=O)N3CCN(C)CC3)C2)cc1 (stereo not given) 4%
COc1cc(/C=N/NC(=O)c2cc(C)n(-c3ccc(F)cc3)c2C)cc(OC)c1O 0%
CC(=O)N1CCN(CC(=O)Nc2ccc(C)c(F)c2)CC1 1%
Cc1cc(C)n(C(=O)c2ccc(S(=O)(=O)N3CCCC3)cc2)n1 2%
Cc1ccc(OCC(=O)Oc2ccccc2[N+](=O)[O-])cc1 1%
O=C(N[C@H]1C/C=C\C(c2ccc(F)cc2)N(Cc2ccccc2)C(=O)C1)OCC1c2ccccc2-c2ccccc21 (stereo not given in full) 0%
Cc1ccc(C(=O)N/C(=C/c2cccnc2)C(=O)O)cc1 0%
CCOC(=O)c1sc2nc(CSCC(=O)OCc3ccc(C(=O)OC)o3)[nH]c(=O)c2c1C 2%
COc1ccc(C2c3ccc(O)cc3Oc3ncn(CCCO)c(=N)c32)cc1OC (stereo not given) 0%
CS(=O)(=O)c1ccc(-c2nnn(CC(=O)Nc3ccc4c(c3)OCCO4)n2)cc1 0%
CCC(C)N1C(=O)S/C(=C/c2ccc(Sc3nc4ccccc4[nH]3)o2)C1=O (stereo not given) 1%
Cc1nc(S(=O)(=O)c2ccc(Br)cc2)nc2c1CCC2 5%
CO/N=C(\C(=O)N[C@@H]1C(=O)N2C(C(=O)O)=C(COC(C)=O)CS[C@H]12)c1csc(N)n1 (stereo in doubt) 0% and 38% and 1%
O=c1[nH]c(CCl)nc2cc(-c3ccc(Cl)cc3)sc12 0%
Cc1cccc(N(C(=O)c2sc(C)nc2C)C(C(=O)NCC2CCCO2)c2ccccc2)c1 (stereo not given) 1%
CN(C)c1ccc(NC(=S)N(CCc2ccccc2)C2CC(=O)N(c3c(Cl)cccc3Cl)C2=O)cc1 (stereo not given) 1%
Cc1ccc(-c2nc(CS(=O)CC(=O)NC3CCCC3)c(C)o2)cc1 (stereo not given) 0%
O=C(/C=C/c1ccc(N2CCOCC2)cc1)c1ccccc1 0%
CN1C(=O)CC(N2CCN(c3ccccn3)CC2)C1=O (stereo not given) 1%
CO/N=C(/CS(=O)(=O)c1ccc(Br)cc1)c1ccc(OC)cc1 2%
O=C1CCCC2=C1C(c1cccs1)CC(=O)N2c1ccc(F)cc1 (stereo not given) 0%
COc1cc(NC(=O)c2[nH]cnc2C(N)=O)cc(C(=O)Nc2cccc(C(F)(F)F)c2)c1 0%
Cc1cc(C)c2nc(N3CCC(C(=O)NCCN4CCOCC4)CC3)sc2c1 1%
COc1ccc(CN2CCN(Cc3cn(C)nc3-c3ccccc3)CC2CCO)c(C)c1C (stereo not given) 0%
CCc1cc2c(=O)c(-c3nc4ccccc4n3C)c(CCCC(=O)O)oc2cc1OC(=O)C(C)(C)C 1%
O=C(N/C(=C/c1ccc(Cl)cc1)C(=O)N1CCCCC1)c1ccco1 0%
CCc1cccc(CC)c1NC(=S)NCc1ccc2[nH]c(C)cc2c1 0%
CCN(CC(=O)NCc1ccc(Cl)cc1)C(=O)c1c(C)noc1C 0%
CCNc1nc(NC(C)C)nc(OCCOC(=O)c2ccccc2)n1 0%
O=C(Nc1nnc(-c2ccco2)o1)c1ccc(S(=O)(=O)N2CCOCC2)cc1 0%
CCOC(=O)c1cccc(NC(=O)c2ccc(F)cc2F)c1 3%
CC1CCC(NC(=O)c2ccc(N3CCCC3=O)cc2)CC1 (stereo not given) 0%
CCCCn1c(N)c(N(CCC(C)C)C(=O)c2ccc(COc3ccccc3)o2)c(=O)[nH]c1=O 1%

Inhibition of aptamer binding, active:
Cn1c(=O)[nH]c(=O)c2c1nc(N1CCN(C(c3ccccc3)c3ccccc3)CC1)n2CCO 43%
O=C(O)c1ccc2c(c1)C(=O)N(c1ccc(/C=C/C(=O)c3ccccc3)cc1)C2=O 46%
CCC(=C/c1sc2ccc3ccccc3c2[n+]1C)/C=C1\Sc2ccc3ccccc3c2N1C 100%
O=C(Nc1nnc(-c2ccccc2)o1)c1cccc(S(=O)(=O)N2CCOCC2)c1 49%
COc1cccc(CN(C)CC(=O)Nc2sc3c(c2C#N)CCC3)c1 94%
CCOC(=O)C(C)n1cnc2scc(-c3ccc(C)c(C)c3)c2c1=O (stereo not given) 64%
Cc1nn(Cc2ccc(F)cc2)c(C)c1NC(=O)c1noc2c1CCc1ccccc1-2 73%
COc1ccccc1C(=O)N(Cc1ccc(C)o1)C1CCS(=O)(=O)C1 (stereo not given) 43%
Cc1ccccc1-c1nnn(CC(=O)c2ccc(S(=O)(=O)N3CCCC3)cc2)n1 47%
O=c1[nH]c(SCc2ccccc2)nnc1-c1ccccc1 80%
CC(C)CN(C(=O)c1cccc(S(=O)(=O)N2CCCCC2)c1)C1CCS(=O)(=O)C1 (stereo not given) 92%
O=C(NC(=O)c1cc(OCC(F)(F)F)ccc1OCC(F)(F)F)Nc1ccccc1 98%
CC[N+](C)(CC)CCC[n+]1c(-c2ccccc2)c2cc(N)ccc2c2ccc(N)cc21 62%
Cc1nc(Nc2ccccc2F)c2nnn(Cc3ccccc3Cl)c2n1 47%
CCN1/C(=C\c2ccc3ccccc3[n+]2CC)Sc2cc(C)ccc21 96%
Cc1nnc(SCC(=O)N2c3ccccc3C(C)(c3ccc(Cl)cc3)CC2(C)C)s1 (stereo not given) 72%
O=c1ccc2c(-c3ccccc3S(=O)(=O)O)c3ccc(O)c(O)c3oc-2c1O 75%
COC(=O)N/N=C/c1ccc(/C=N/NC(=O)OC)cc1 87%
